In the library only some 5.9% were active in any assay of this set; here they are far more common.
RORg inh: inhibitors of mouse ROR gamma transcriptional activity | P51450 | Drosophila S2 Gal4-RORgamma UAS-luciferase reporter, 20 h | Potency, µM (doses to about 53.6 µM), for inactives: at the highest dose activity change, negative = inhibition, actives largely listed as inhibitors | 310,000 tested, 5.4% active | AID 2551; note: potency is the fitted concentration of half-maximal effect; nearly all actives have a fitted effect of over 60% in size
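Schneider cells (Drosophila), stable Gal4 DBD–ROR gamma + UAS-luc; 1 hr cmpd preincubation; Cu2+ induction 700 uM final; 20 hr ambient; luminescence.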
rTrxR1 inhibitor: rat TrxR1 inhibition; O89049; recombinant rTrxR1, NADPH fluorescence consumption, selenite substrate; Potency, µM (titrated, usually from 114 µM), without a hit: top-dose activity change, negative = inhibition, usual class: inhibitors; 390,000 tested, 1% active; AID 588453; note: potency is the fitted concentration of half-maximal effect; nearly all actives have a fitted effect of over 65% in size
Target sequence (O89049 whole entry, looked up): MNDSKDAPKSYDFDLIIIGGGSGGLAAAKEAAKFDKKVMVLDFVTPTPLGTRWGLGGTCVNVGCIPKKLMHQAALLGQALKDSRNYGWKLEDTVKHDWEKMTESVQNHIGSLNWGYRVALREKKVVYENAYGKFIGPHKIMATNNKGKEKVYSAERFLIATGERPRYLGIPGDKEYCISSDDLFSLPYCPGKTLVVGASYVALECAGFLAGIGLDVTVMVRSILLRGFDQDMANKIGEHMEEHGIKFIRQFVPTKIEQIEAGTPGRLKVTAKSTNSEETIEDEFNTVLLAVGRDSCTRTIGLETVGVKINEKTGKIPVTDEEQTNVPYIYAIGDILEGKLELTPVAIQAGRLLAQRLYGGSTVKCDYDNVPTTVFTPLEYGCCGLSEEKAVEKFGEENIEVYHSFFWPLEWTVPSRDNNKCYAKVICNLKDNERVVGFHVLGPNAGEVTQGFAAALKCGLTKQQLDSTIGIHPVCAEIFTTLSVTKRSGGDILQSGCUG
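Rat TrxR1 (90 nM in the dispensed reagent) was pre-reduced with 400 uM NADPH for 5 min at room temperature, then incubated with compound for 15 min. After 400 uM selenite was added, NADPH fluorescence (Ex 340/Em 450 nm) was followed for 8 min.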
Coupling enz: counter-screen for Giardia aldolase inhibitors: coupling enzyme system | coupling enzyme system counterscreen, AmpLite Red fluorescence | activity change, negative = inhibition, % at 58.2 µM, hits read low | 290,000 tested, 0.67% active | AID 2472; in the data active = activity change below about -30%
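Counterscreen lacking aldolase: glyceraldehyde-3-phosphate coupling-enzyme reagent preincubated 10 min at RT with compound (at 57.5 uM final), then substrate/coupling system with AmpLite Red added; fluorescence read at 525/598 nm after 20 min RT.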
TrxR1 substrate: substrates of rat thioredoxin reductase 1; O89049; purified TrxR1 substrate turnover, NADPH consumption readout; Potency, µM (titrated, usually from 114 µM), without a hit: at the top dose activity change, negative = substrate turnover; 390,000 tested, 0.01% active; note: potency is the fitted concentration of half-maximal effect; nearly all actives have a fitted effect of over 50% in size
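Rat TrxR1, dispensed at 90 nM, was prereduced with 400 uM NADPH (final) for 5 min at ~22 deg C, then incubated with compound 15 min before 400 uM selenite. A first-read NADPH fluorescence drop versus no-compound background flagged substrates.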
VP16 counter: Gal4-VP16 reporter inhibition counter-screen; Drosophila S2 Gal4-VP16 UAS-luciferase, luminescence, 20 h; Potency, µM (top dose mostly 53.6 µM), for inactives: at the top dose activity, negative = inhibition, usual class: inhibitors; 310,000 tested, 3.5% active; AID 2546;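 note: Gal4-VP16 expression switched on by copper sulfate through the metallothionein promoter; potency is the fitted concentration of half-maximal effect; nearly all actives have a fitted effect of over 50% in size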
GALK inhibitor: galactokinase (human) inhibition; P51570; Purified GALK, Kinase-Glo residual ATP luminescence; Potency, µM (highest dose often 57.5 µM), for inactives: at the highest dose activity change, negative = inhibition, most hits filed as inhibitors; 270,000 tested, 0.007% active; note: potency is the fitted concentration of half-maximal effect
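Luminescence from leftover ATP (Ultra-Glo luciferase/luciferin) served as read-out after a 1 h room-temperature reaction of 5 nM GALK with 35 uM ATP and 100 uM galactose.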
* = called active by the depositor; ? = inconclusive; . = not tested or not shown; [ ] = dose if it differs, or a comment. Unless noted, calls come from the whole dose curve; as a rule, active = well fitted curve in the direction sought with a large enough effect; inconclusive = small, poorly fitted or top-dose-only effect, or another doubt; inactive = no such curve, though single readings can be large; an effect the other way counts as inactive or inconclusive. % is set by controls: 0 for no effect and ±100 for the full control effect.

SMILES	RORg inh	rTrxR1 inhibitor	Coupling enz	TrxR1 substrate	VP16 counter	GALK inhibitor
Cc1nn(CC(=O)NCCc2cccs2)c(=O)c2nn(-c3ccccc3)c(C)c12	0%	-8%	1	-5%	0%	-7%
O=C(Nc1ccc2nc3n(c(=O)c2c1)CCCCC3)c1cc([N+](=O)[O-])ccc1F	16%	-9%	.	-4%	-7%	-2%
Cc1cc(-c2csc3nc[nH]c(=S)c23)cc(C)c1C	0.32µM*	12%[57.1 µM]	2	8%[57.1 µM]	0.56µM*	9%
O=C(Nc1ccc(N2CCOCC2)cc1)c1cnsn1	2µM*	3%[57.1 µM]	-6	10%[57.1 µM]	1.8µM*	1%
Oc1c(-c2cc(-c3ccco3)[nH]n2)ccc2ccccc12	6.3µM*	29%	1	7%	14µM*	1%
COC(=O)c1c(NC(=O)COC(=O)c2ccc(O)cc2)sc2c1CCCCC2	?	-14%	0	-6%	18µM*	-2%
Cc1ccc(Sc2c([N+](=O)[O-])ncn2C)cc1	0%	?	1	1%	-2%	.
O=C1/C(=N\S(=O)(=O)c2cccs2)C([n+]2cccc(Cc3ccccc3)c2)=C([O-])c2ccccc21	?	26%[57.1 µM]	-38*	3%[57.1 µM]	?	-4%
COc1ccc(C2CC(c3ccccc3)Nc3nc(NC(=O)c4cccs4)nn32)cc1 (stereo not given)	2.8µM*	-12%	10	-6%	5.6µM*	0%
Cc1cc(-c2c(C)[nH]n(-c3ccc(Cl)cc3)c2=O)n[nH]1	0.11µM*	-9%	-22	-10%	0.63µM*	-2%
S=c1[nH]nc(-c2cc(-c3ccccc3)n[nH]2)n1/N=C/C=C/c1ccccc1	-43%	5%	3	1%	18%	-5%
COc1ccc(OC)c2c1sc(=NC(=O)C(C)C)n2C	0%	11%[57.1 µM]	0	4%[57.1 µM]	20µM*	2%
COc1ccccc1C(=O)Nc1nnn(C)n1	1%	-7%	2	-9%	2%	3%
Cc1ccc(NC(=S)N/N=C/c2c(Cl)cccc2Cl)c(C)c1	0.79µM*	10%[57.1 µM]	0	-9%[57.1 µM]	0.89µM*	1%
CCC(C(=O)C(C)C(O)C(C)CCc1ccc(C)c(O)c1C(=O)O)C1OC(CC)(C2CC[C@@](O)(CC)C(C)O2)CC1C (stereo not given in full)	?	.	4	.	10µM*	.
CC(/C=C/c1ccccc1)=N\NC(N)=S	0.56µM*	-8%[57.1 µM]	0	-3%[57.1 µM]	2.2µM*	0%
CC(=O)c1ccc(NC(=S)NC(=O)/C=C/c2ccccc2)cc1	-24%	14%	-3	3%	-14%	0%
COc1cc(OC)cc(C(=O)NNC(=O)C(CCC(N)=O)NS(=O)(=O)c2ccc(Cl)cc2)c1 (stereo not given)	.	10%	.	2%	.	.
Cc1ccc(Nc2nc(-c3c(C)nc4ncccn34)cs2)cc1	?	-12%	0	-11%	-6%	1%
COC(=O)c1cc(COC(=O)COc2ccc(C)c(C)c2)oc1C	-16%	11%	-2	-3%	-3%	12%
COc1cccc(Cc2n[nH]c(=S)n2Cc2ccco2)c1	3.5µM*	-16%[57.1 µM]	0	9%[57.1 µM]	-25%	0%
COc1ccc(NC(=O)/C(C#N)=C\c2ccc(-c3cccc(C(=O)O)c3C)o2)cc1	4µM*	3%	2	-11%	?	1%
S=c1[nH]nc(-c2ccc3ccccc3n2)n1-c1cc(Cl)cc(Cl)c1	0.79µM*	-3%	-6	-3%	2.2µM*	-3%
Cc1ccc(S(=O)(=O)c2nc(-c3cccc(Cl)c3)oc2NCc2ccccc2)cc1	.	14%	.	21%	.	.
Cc1ccc(OC(=S)Nc2ccccc2)c(C)c1	1%	-16%	0	-8%	-4%	-2%
CSc1ccccc1NC(=S)NC1CCCCC1	3.5µM*	20%[57.1 µM]	0	0%[57.1 µM]	?	-7%
COc1ccccc1-c1cc(C(F)(F)F)nc(S(=O)(=O)CCCC(=O)NC(C)C)n1	4.5µM*	18µM*	5	18%	7.1µM*	-3%
CCOC(=O)C1CCN(C(=O)c2ccc(C)o2)CC1	.	6%[11.4 µM]	.	12%[57.1 µM]	.	.
COCCCn1cnnc1SCC(=O)Nc1ccc(S(=O)(=O)N2CCCC2)cc1	2%	-4%	4	-7%	-6%	1%
CCn1c(SCc2nc3ccccc3[nH]2)nnc1-c1ccccc1OC	67%	18%[57.1 µM]	-5	14%[57.1 µM]	1%	1%
